# Screening data (PubChem)
# Only a selection was taken, and hits are over-represented in it overall.
# Sm TGR inh – qHTS Assay for the Inhibitors of Schistosoma Mansoni Peroxiredoxins | Schistosoma mansoni thioredoxin glutathione reductase (TGR), Q962Y6 | purified TGR, DTNB reduction, TNB absorbance 405 nm | Potency, µM (top dose mostly 114 µM), without a hit: at the highest dose activity change, negative = inhibition, usual class: inhibitors | 360,000 tested, 3% active | AID 485364, 2010; also: potency is read from the fitted curve at half-maximal effect; % is scaled to controls: 0 for no effect and ±100 for the full control effect; nearly all actives have a fitted effect of over 60% in size
#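 Kinetic colorimetric format: TGR-catalysed, NADPH-driven DTNB reduction monitored via TNB absorbance. Enzyme dispensed at 20 nM; compound exposure 15 min at room temperature before reaction start.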
# Cycloheximide cs – Cycloheximide Counterscreen for Small Molecule Inhibitors of Shiga Toxin | cell reporter, cycloheximide protein synthesis inhibition counterscreen | max response, % | 300,000 tested, 12% active; in the data active = max response mostly above about 13%, no sharp cut-off; inactive = mostly below about 14%; also: read at 38.3 µM for the half of the compounds with a filed dose; 0% is about no effect
# Shiga inhibitor – A qHTS for Small Molecule Inhibitors of Shiga Toxin; Vero cells, Shiga toxin protein synthesis inhibition reporter; inhibition, % at 38.7 µM; 290,000 tested, 9.2% active; in the data active = inhibition mostly above about 28%, no sharp cut-off; inactive = mostly below about 43%; also: 0% is about no effect
# TbPYK inhibitor – qHTS of Trypanosoma Brucei Inhibitors | pyruvate kinase (Trypanosoma brucei), Q57TT1 | TbPYK enzyme, Kinase-Glo Plus ATP luminescence, 45 min | Potency, µM (top dose mostly 76.8 µM), for the others: at the top dose activity, negative = inhibition, usual class: inhibitors | 410,000 tested, 0.12% active | AID 624173, 2012; also: potency is read from the fitted curve at half-maximal effect; % is scaled to controls: 0 for no effect and ±100 for the full control effect; nearly all actives have a fitted effect of over 50% in size
#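 Activity of T. brucei pyruvate kinase was followed by Kinase-Glo Plus luminescence after the enzyme reacted 45 min at room temperature with 130 uM ADP (final) and substrate. Test compounds were added before ADP at multiple concentrations.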
# Giardia FBPA inh – qHTS Assay for Inhibitors of Fructose-1,6-bisphosphate Aldolase from Giardia Lamblia. A8B2U2. purified Giardia FBPA. Potency, µM (doses to about 59.6 µM), for inactives: at the highest dose activity, negative = inhibition, usual class: inhibitors. 290,000 tested, 0.71% active; also: potency is read from the fitted curve at half-maximal effect; % is scaled to controls: 0 for no effect and ±100 for the full control effect; nearly all actives have a fitted effect of over 55% in size
# Target sequence (A8B2U2 whole entry, looked up): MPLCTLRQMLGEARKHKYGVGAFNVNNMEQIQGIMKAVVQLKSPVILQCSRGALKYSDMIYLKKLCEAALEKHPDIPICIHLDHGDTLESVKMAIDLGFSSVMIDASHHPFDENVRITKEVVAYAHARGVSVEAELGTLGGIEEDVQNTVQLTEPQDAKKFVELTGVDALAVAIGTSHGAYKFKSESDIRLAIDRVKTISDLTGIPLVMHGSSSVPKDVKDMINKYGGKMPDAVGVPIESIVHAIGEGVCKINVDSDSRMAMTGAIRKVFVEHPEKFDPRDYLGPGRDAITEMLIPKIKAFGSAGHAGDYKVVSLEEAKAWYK
#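 Giardia FBPA (40 nM reagent) was preincubated 10 min at RT with compound (up to 57.5 uM final), then substrate plus GAPDH/TPI/NAD/arsenate coupling system with diaphorase/resazurin was added; resorufin fluorescence (525/598 nm) was read after 20 min.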
# LmPK inhibitor – qHTS Assay for Inhibitors of Leishmania Mexicana Pyruvate Kinase (LmPK) | purified LmPK, Kinase-Glo ATP luminescence, 1 h | Q27686 | Potency, µM (highest dose often 57.5 µM), inactives show at the highest dose activity change, negative = inhibition, hits mostly inhibitors | 290,000 tested, 0.37% active | AID 1721, 2009; also: potency is read from the fitted curve at half-maximal effect; % is scaled to controls: 0 for no effect and ±100 for the full control effect
#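 Purified LmPK (0.1 nM) with 0.5 mM PEP and 0.1 mM ADP in imidazole buffer pH 7.2 with MgCl2/KCl, 1 h at room temperature. ATP formed was read by luciferase luminescence and normalized to no-enzyme and uninhibited controls.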
# * = called active by the depositor; ? = inconclusive; / = no result given; + = active, no number; [ ] = dose if it differs, or a comment. Unless noted, calls follow the shape of the dose curve; as a rule, active = well fitted curve in the direction sought with a large enough effect; inconclusive = small, poorly fitted or top-dose-only effect, or another doubt; inactive = no such curve, though single readings can be large; an effect the other way counts as inactive or inconclusive.
SMILES,Sm TGR inh,Cycloheximide cs,Shiga inhibitor,TbPYK inhibitor,Giardia FBPA inh,LmPK inhibitor
O=C(N/N=C/c1[nH]c2ccccc2c1Cl)c1cccc(Br)c1,-5%,7,12,2%,-1%,10%
Clc1ncnc2c1oc1ccccc12,-32%,37*,+,-4%,2%,-16%
Cc1ccc(-n2c(CSc3nc(C)cc(C)n3)n[nH]c2=S)cc1,-1%,-3,-7,7.1µM*,1%,?
COc1ccc(/C=N/OC(=O)Nc2ccccc2)cc1[N+](=O)[O-],2%,33*,+,4%,10%,-11%
COc1ccc(Br)cc1C(=O)Nc1ccc(N2CCCC2)cc1,?,-3,-8,?,5%,-4%
CCCOc1ccc(-c2c(=O)n(OCC(=O)OCC)c3ccccc3[n+]2[O-])cc1,-35%,39*,59*,-1%,-3%,0%
Cc1nn(C)c(NC(=O)c2ccc(Cl)cc2Cl)c1Br,8%,-1,-7,0%,-2%,1%
NC(=O)C1=C[C@H](c2ccc3c(c2)OCO3)C[C@H](OCc2ccc(CO)cc2)O1,56µM*,43*,49*,0%,?,2%
CC1(C)CC(=O)C(C=Nc2ccc3[nH]ncc3c2)=C(O)C1,-1%,37*,33*,4%,?,-2%
CC(C)OC(=O)c1ccc(N2C(=O)C3CC=CCC3C2=O)cc1 (configuration not stated),9%,20*,19,-1%,-6%,-1%
CC(C)c1ccc(NC(=O)c2sccc2-n2cccc2)cc1,4%,56*,158*,3%,-9%,14%
CCc1ccc(OCc2nc(-c3ccc(OC)c(OC)c3)no2)c(Br)c1,7%,/,/,0%,/,/
CC(OC(=O)c1ccco1)C(=O)NC1CCCCC1 (configuration not stated),-19%,-3,-20,-7%,0%,-3%
Cc1ccc(OCCSc2nc(N)cc(N)n2)cc1,5%,53*,130*,4%,-1%,0%[11.5 µM]
CCC(C)(C)NC(=O)/C=C/c1ccccc1[N+](=O)[O-],4%,5,-9,5%,5%,0%
CC(=O)Nc1nc(C2COc3ccccc3O2)cs1 (configuration not stated),4%,32*,50*,0%,-8%,-4%
Cc1nc(NC(=S)NC(=O)c2cncc(Br)c2)ccc1Br,0%,1,10,-14%,-26%,6%
COc1ccc(-c2ccc3sc4ccccc4c(=O)c3c2)cn1,/,/,/,-9%,/,/
Cc1cc(/C=C2/C(=O)N(C)C(=S)N2C)c(C)n1C1CC1,?,14*,20,-24%,-27%,-11%
Cc1ccc(-c2nc(S(=O)(=O)c3ccc(C)cc3)c(N3CCOCC3)o2)cc1,3.5µM*,-1,3,28%,/,-1%
Cc1ccc(/C=C/c2nnc(-c3ccc(C)cc3)o2)cc1,10%,1,32,2%,/,2%
CCOC(=O)c1cccc(NC(=O)CC2C(=O)N(c3ccc(Cl)cc3)C(=O)N2C2CCCC2)c1 (configuration not stated),-6%,/,/,-4%,/,/
O=C(CSc1nncc2ccccc12)Nc1ccc(C(=O)O)cc1,-9%,21*,6,0%,/,-8%
COc1cc(/C=C(\C#N)c2ccccn2)cc(OC)c1O,?,17,3,-8%,-7%,2%
CC(=O)c1ccc(NC(=O)c2cc3ccccc3o2)cc1,-6%,35*,/,2%,-4%,1%
Nc1c(C(=O)Nc2ccccc2)sc2nc3c(cc12)CN(Cc1ccccc1)CC3,-3%,/,/,-11%,/,/
Cc1cc(NC(=O)Nc2nnc(N3CCCCC3)s2)ccc1Br,-1%,/,/,1%,/,/
CN1CCC(N(C)C(=S)Nc2ccc(SC(F)F)cc2)CC1,-2%,24*,+,1%,6%,-4%
O=C(OCC1CC(c2ccccc2)=NO1)c1ccco1 (configuration not stated),-3%,54*,93*,7%,-9%,-8%
